Screens: PubChem, The Scripps Research Institute Molecular Screening Center
Rows were chosen to be rich in hits. Some 4.1% of all compounds tested hit in one or more screens of this group.
hcDAF-12 act: H. contortus DAF-12 activation, primary screen; activation, % at 6.8 µM; HEK293 hcDAF-12 lit1-tk-luc reporter, luminescence; 0% DMSO, 100% Δ7-dafachronic acid; AID 652067; hit rate 1.4% among 370,000;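 active = activation above the mean of all tested compounds plus 3 SD, cut at about 5.5% in these data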
ssDAF12 agonist: activates DAF-12 receptor from parasite S. stercoralis; HEK293 ssDAF-12/GRIP1 lit1-tk-luc reporter, luminescence; % of 3 µM dafachronic acid response; activation, % at 6.8 µM; hit rate 1% among 370,000; AID 652126;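 active = activation above the mean over all tested compounds plus 3 SD, cut at about 0.9% in these data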
DAX1 inh-1: inhibitors of human orphan nuclear receptor DAX1 (NR0B1) | P51843 | HEK293 Gal4-DAX1 luciferase reporter, luminescence | inhibition, % at 6.75 µM | hit rate 0.99% among 340,000;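 active = inhibition above the mean over all tested compounds plus 3 SD, cut at about 4.2% in these data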;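 also: inhibition shows as a rise in luminescence from relieved DAX1 repression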
Target sequence (P51843 207-470 limits assumed): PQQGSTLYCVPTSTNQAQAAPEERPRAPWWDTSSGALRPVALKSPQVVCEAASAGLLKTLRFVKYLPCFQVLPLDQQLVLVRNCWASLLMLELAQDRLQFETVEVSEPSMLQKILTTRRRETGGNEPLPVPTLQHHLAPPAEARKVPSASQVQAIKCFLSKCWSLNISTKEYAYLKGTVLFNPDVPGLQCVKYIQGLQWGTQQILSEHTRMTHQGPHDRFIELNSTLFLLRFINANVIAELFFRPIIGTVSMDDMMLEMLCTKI
hgDAF-12 ag: agonists of H. glycines DAF-12 nuclear receptor; activation, % at 6.8 µM; hit rate 1.8% among 370,000; HEK293 GAL4-hgDAF12 UAS-luciferase reporter, agonist luminescence; normalized to butyrate control;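 active = activation above a cutoff set at the mean of all screened compounds plus 3 SD, cut at about 10% in these data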
DAX1 inh-2: blocks DAX1 repression of SF-1 activated StAR promoter; HEK293T StAR-luciferase reporter, SF-1/DAX-1 repression relief; inhibition, % at 6.8 µM; hit rate 1.1% among 370,000; AID 652010;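 active = inhibition above the mean over all tested compounds plus 3 SD, cut at about 3.6% in these data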;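 also: higher inhibition means more luminescence from relief of DAX-1 repression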
A number is an active result; n = inactive; x = no result shown.

SMILES | hcDAF-12 act | ssDAF12 agonist | DAX1 inh-1 | hgDAF-12 ag | DAX1 inh-2
COC(=O)COc1ccsc1C(=O)OC | n | n | 4.2 | n | n
C[C@H](NC(=O)OCc1ccccc1)P(=O)(O)O | n | n | x | n | n
CCOc1ccc2ccccc2c1CNc1nnnn1CC | n | n | 4.9 | n | n
Cc1cccn2cc(CSc3ccccc3N)nc12 | n | n | n | 12.0 | 4.0
COc1cc(/C=N/Nc2cccc3cccnc23)cc(OC)c1O | n | n | n | 13 | n
COc1ccccc1Cc1c(-c2ccco2)nc2ccc(C)cn12 | n | n | x | n | n
Cc1ccc(C(=O)c2c3ccc(C(F)(F)F)cc3[n+]([O-])n2CCCC(N)=O)cc1 | n | n | n | n | n
O=C(NC1CCCC1)C(c1ccccc1)N(C(=O)c1csnn1)c1ccccc1F (centres undefined) | n | n | 4.7 | n | n
CC(=O)c1cc(-c2ccc(Cl)c(Cl)c2)c(=O)n2c1CCC2 | n | n | x | n | n
CC(CCN1CCC(C(O)(c2ccccc2)c2ccccc2)CC1)Oc1cccc(Cl)c1 (centres undefined) | n | n | x | n | n
CNC(=O)c1c(Br)cnn1-c1ccc(C)cc1 | n | n | n | 12.2 | 3.7
C[n+]1c(/C=C/c2ccc3c(c2)OCO3)ccc2ccccc21 | n | n | 6.0 | n | n
CCCn1nnc(NC(=O)c2cc(Br)ccc2OC)n1 | n | 1.1 | n | n | n
O=C1CC(N2CCOCC2)=NC(=O)N1c1ccc(Br)cc1 | n | n | x | n | n
O=C1CC(c2ccc(S(=O)(=O)NCc3ccccc3)cc2)CN1 (centres undefined) | n | n | 5.6 | n | n
C[n+]1c(/C=C/c2ccc(O)cc2)ccc2ccccc21 | n | n | n | n | n
O=S1(=O)c2ccc(Br)cc2OC[C@@H](Cc2ccccc2)N1Cc1cn(Cc2ccccc2)nn1 | n | n | x | n | n
CCCc1cn(-c2ccc3c(c2)[C@@]2(CC(=O)N(C)C2c2ccccc2)C(=O)N3CC(C)C)nn1 (some centres undefined) | n | n | x | n | n
O=C(Nc1c(C(=O)O)[nH]c2ccccc12)NC1CCCCC1 | n | 1.2 | n | n | n
CC(C)(C)OC(=O)NC(Cc1ccccc1)C1CC(C#N)C(=O)O1 (centres undefined) | n | n | x | n | x
C/C(=N\NC(=O)c1csc(C)c1C)c1ccco1 | n | n | n | n | n
Cc1nc(NC(=O)/C=C/c2ccccc2)sc1C(=O)N(C)C | n | n | n | 10 | n
COc1cc(C=C2C(=O)c3ccccc3C2=O)cc(OC)c1 | n | n | 4.7 | n | n
COc1cc(OC)c(NC2c3ccccc3C(=O)N2c2cc(C)ccn2)cc1Cl (centres undefined) | n | n | n | 11.7 | 3.6
CC1(C(=O)NCc2ccccc2)CN(S(C)(=O)=O)CC(=O)N1Cc1ccco1 (centres undefined) | n | n | x | n | n
SMILES | hcDAF-12 act | ssDAF12 agonist | DAX1 inh-1 | hgDAF-12 ag | DAX1 inh-2
Cc1cc(C)cc(C(=O)OCCN2CCN(C3CN(Cc4cn(Cc5ccccc5F)nn4)S(=O)(=O)C3)CC2)c1 (centres undefined) | n | n | x | n | n
CCOC(=O)[C@]12CCCCC/C=C\1N(Cc1ccc(OC)cc1)C(=O)[C@H]2CC(=O)N1CCC(c2ccccc2)CC1 | n | n | x | n | n
Clc1cccc(/C=N\Nc2nccs2)c1 | n | 0.9 | n | 11 | n
O=C(C1CCC(Cn2c(=S)[nH]c3ccccc3c2=O)CC1)N1CCN(c2ccccc2)CC1 (centres undefined) | n | n | n | n | n
CCCCS/C(N)=N/N=C/c1cc(C)ccc1O | n | n | n | n | n
CCc1c(-c2ccc(Br)cc2)ncn1CCc1ccccc1OC | n | n | x | n | n
COc1cc(/C=N/Nc2nncc3ccccc23)cc(OC)c1OC | n | n | n | n | n
CN1C(=O)c2cc(NC(=O)C3CCCCC3)ccc2OC[C@H]2O[C@@H](CC(=O)NC3CCCC3)CC[C@H]21 | n | n | x | n | n
O=C(CN(CCc1ccccc1)S(=O)(=O)c1ccc(Cl)s1)N1CCOCC1 | n | n | x | n | n
Clc1ccc2nc(CSc3nc4ccccc4o3)cn2c1 | n | n | n | n | n
CC(=O)c1cccc(NC(=O)c2cc(-c3ccncc3)nc3ccccc23)c1 | n | n | n | n | n
CCc1nc2ccccc2c(=O)n1NC(=O)c1c(O)c2ccccc2[nH]c1=O | n | n | 4.9 | n | n
CCOc1ccc(NC(=O)c2cc3ccccc3cc2O)cc1 | n | 1.2 | n | n | n
Cc1csc(NC(=O)c2sccc2C)n1 | n | n | n | 12 | n
CC(C)(C)c1cc(NCCCn2ccnc2)n2ncc(-c3ccccc3)c2n1 | n | n | x | 11.7 | n
Cc1cc(C(=O)O[C@H]2CCC[C@]3(C(=O)N(Cc4ccccc4)c4ccccc43)[C@H]2NC(=O)CCc2ccccc2)no1 | n | n | x | n | n
CCOC(=O)Cn1cc(CN2CCS(=O)(=O)N(Cc3ccc(F)cc3)C(C(=O)OC)C2)nn1 (centres undefined) | n | n | x | n | n
O=C(CCc1nc2ccccc2c(=O)[nH]1)N1CCCc2ccccc21 | 5.6 | 1.3 | n | n | n
CCN(CC)CCNC(=O)/C(=C/c1cn(C)c2ccccc12)NC(=O)c1ccc(OC)c(OC)c1 | n | n | 5.2 | n | n
CC1CCCCN1CCNC(=O)CC1Oc2ccccc2NC1=O (centres undefined) | n | 3.2 | 4.6 | n | n
CCCCOCC1CN(CCCC)S(=O)(=O)c2c(cccc2Sc2ccc(OC)c(OC)c2)O1 (centres undefined) | n | n | x | n | n
Cc1cc(C)c2nc(-n3nc(C)cc3N)cc(C)c2c1 | 5.7 | n | n | n | n
C/C(=N\N1CCN(Cc2ccc(Cl)cc2)CC1)c1ccc(F)cc1 | n | n | 4.5 | n | n
COc1ccc(OC)c(-c2nc(C(=O)NCCCN3CCOCC3)cc3c2[nH]c2ccccc23)c1 | n | 1.0 | n | n | n
Cc1cc(C(=O)Nc2cccc(C(=O)O)c2)c(C)o1 | n | n | n | n | n
SMILES | hcDAF-12 act | ssDAF12 agonist | DAX1 inh-1 | hgDAF-12 ag | DAX1 inh-2
S=C1c2ccccc2CN1c1ccccc1 | 6.0 | n | n | n | n
Cc1c(C)c2c(OCC(=O)NCc3ccncc3)cc3c(c2oc1=O)CCC(C)(C)O3 | n | n | 5.9 | n | n
COc1ccc(-n2c(COc3ccc(Cl)cc3)nnc2SCC(=O)Nc2ccc(Oc3ccccc3)cc2)cc1 | n | n | x | n | n
Cc1ccc(C(=O)NC(Cc2c[nH]c3ccccc23)C(=O)O)o1 (centres undefined) | 6.1 | n | n | n | n
O=C(NNC(=S)Nc1ccc(F)cc1)c1cccc([N+](=O)[O-])c1 | n | 1.8 | n | n | n
CN(C)c1ccc(C(=O)/C=C/c2ccccc2)cc1 | n | n | n | n | n
O=C(Nc1nc2ccsc2c(=O)s1)c1ccc(Cl)cc1 | n | 0.9 | 5.8 | n | n
CC1CCCCN1S(=O)(=O)c1coc(C(N)=O)c1 (centres undefined) | n | n | n | n | n
Cc1ccc(-c2noc(COc3ccccc3C)n2)cc1 | n | n | n | n | n
CC(=O)N1N=C(c2ccc(Br)cc2)CC1c1cn(C)c2ccccc12 (centres undefined) | n | n | n | n | n
